Assay [1] can be described thus: antimalarial activity against Dd2 strain (AID 2302;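 active means growth inhibition above 50% at the single 2 µM test dose, taken to imply half-maximal potency below 2 µM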;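 further: 0% = DMSO untreated growth and 100% = chloroquine plus artemisinin killed control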). The conditions noted are these: P. falciparum Dd2 in RBCs, LDH growth readout, 72 h; at 2 µM; hits give high values.
Assay [2] can be described thus: human hepatoma cell viability loss – ATP luminescence, cytotoxicity control for P. falciparum antimalarial project, primary screen (AID 2303;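 active means inhibition above 50%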;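 further: 0% = DMSO wells and 100% = digitonin-killed cells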). As to conditions: HepG2 viability, 24-48 h, at 10 µM, hits give high values.
The target in assay [3] is L-lactate dehydrogenase (Plasmodium falciparum (isolate CDC / Honduras)) (UniProt Q27743). Description: PfLDH activity inhibition – cell lysate, 3D7 strain, counter-screen for P. falciparum growth inhibition project (AID 2304).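 Further: 0% = vehicle and 100% = reference inhibitor.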 The conditions noted are these: P. falciparum 3D7 crude extract, LDH APAD/NBT absorbance; at 2 µM; hits give high values. In general terms: The purpose of a counterscreen is to sort out artefacts and off-target activity.

A short description of assay [4]: inhibition of 3D7 malaria parasite growth – strain 3D7 (AID 2306).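 Further: 0% = DMSO wells and 100% = chloroquine plus artemisinin control wells.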 The conditions noted are these: P. falciparum 3D7 erythrocytic growth, LDH absorbance, 72 h; at 2 µM; hits give high values.
For assay [5], the target named is Calcium-dependent protein kinase 1 (Plasmodium falciparum (isolate 3D7)) (UniProt P62344). Description: PfCDPK1 kinase inhibitors, biochemical, TCAMS library (AID 1159585; cut-off not given, nearly all actives have IC50 up to about 0.98 µM;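 further: inhibitors leave more ATP so luminescence rises with inhibition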). As to conditions: recombinant PfCDPK1, Kinase-Glo ATP depletion luminescence.
Assay [6] addresses Plasmodium falciparum protein kinase 6 (PK6, PF3D7_1337100) (UniProt Q8IDW1). In words: PfPK6 kinase inhibitors, biochemical, TCAMS library (AID 1159586). As to conditions: recombinant PfPK6, Kinase-Glo ATP depletion luminescence. Background: Kinase-Glo measures the ATP left after a reaction by luminescence.
The target in assay [7] is Protein kinase 7 (PK7), Plasmodium falciparum 3D7 (PF3D7_0213400) (UniProt Q7YTF7). In words: inhibition of Plasmodium PK7 catalytic activity – biochemical, TCAMS antimalarial set, Kinase-Glo luminescence (AID 1159587). The conditions noted are these: recombinant PfPK7, Kinase-Glo ATP depletion luminescence.
The target of assay [8] is Calcium-dependent protein kinase 4 (Plasmodium falciparum (isolate 3D7)) (UniProt Q8IBS5). In words: PfCDPK4 kinase inhibitors, biochemical, TCAMS library (AID 1159588; cut-off not given, nearly all actives have IC50 up to about 0.91 µM). As to conditions: recombinant PfCDPK4, Kinase-Glo ATP depletion luminescence.

The structures appear in SMILES notation. Unmarked numbers belong to inactive results. For part of these data: Potency and affinity values are given separately. Active and inactive are the calls of the source. Unless noted, how the calls were made is not given here.

L-lactate dehydrogenase (Plasmodium falciparum (isolate CDC / Honduras)), sequence (Q27743 whole entry, looked up): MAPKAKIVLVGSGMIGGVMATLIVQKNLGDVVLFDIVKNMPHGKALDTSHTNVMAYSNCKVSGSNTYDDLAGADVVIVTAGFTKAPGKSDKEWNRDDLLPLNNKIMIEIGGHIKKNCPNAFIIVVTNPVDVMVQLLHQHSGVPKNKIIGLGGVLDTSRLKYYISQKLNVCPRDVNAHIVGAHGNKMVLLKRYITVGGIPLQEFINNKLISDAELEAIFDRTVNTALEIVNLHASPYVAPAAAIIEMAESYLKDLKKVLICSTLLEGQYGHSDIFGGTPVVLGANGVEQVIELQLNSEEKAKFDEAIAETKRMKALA
Calcium-dependent protein kinase 4 (Plasmodium falciparum (isolate 3D7)), sequence (Q8IBS5 whole entry, looked up): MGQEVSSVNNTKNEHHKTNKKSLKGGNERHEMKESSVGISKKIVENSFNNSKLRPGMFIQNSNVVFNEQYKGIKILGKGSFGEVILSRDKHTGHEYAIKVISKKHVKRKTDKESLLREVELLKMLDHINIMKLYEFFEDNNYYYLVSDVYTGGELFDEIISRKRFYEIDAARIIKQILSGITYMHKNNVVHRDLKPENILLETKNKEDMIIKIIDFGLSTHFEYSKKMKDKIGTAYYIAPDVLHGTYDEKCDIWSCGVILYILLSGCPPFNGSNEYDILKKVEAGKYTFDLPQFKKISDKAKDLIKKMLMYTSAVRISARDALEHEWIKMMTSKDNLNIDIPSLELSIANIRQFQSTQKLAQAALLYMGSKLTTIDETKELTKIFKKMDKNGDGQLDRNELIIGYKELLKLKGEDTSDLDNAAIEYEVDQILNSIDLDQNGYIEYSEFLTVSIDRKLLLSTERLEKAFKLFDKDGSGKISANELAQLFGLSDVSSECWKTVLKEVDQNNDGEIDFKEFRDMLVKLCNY
Protein kinase 7 (PK7), Plasmodium falciparum 3D7 (PF3D7_0213400), sequence (Q7YTF7 1-343): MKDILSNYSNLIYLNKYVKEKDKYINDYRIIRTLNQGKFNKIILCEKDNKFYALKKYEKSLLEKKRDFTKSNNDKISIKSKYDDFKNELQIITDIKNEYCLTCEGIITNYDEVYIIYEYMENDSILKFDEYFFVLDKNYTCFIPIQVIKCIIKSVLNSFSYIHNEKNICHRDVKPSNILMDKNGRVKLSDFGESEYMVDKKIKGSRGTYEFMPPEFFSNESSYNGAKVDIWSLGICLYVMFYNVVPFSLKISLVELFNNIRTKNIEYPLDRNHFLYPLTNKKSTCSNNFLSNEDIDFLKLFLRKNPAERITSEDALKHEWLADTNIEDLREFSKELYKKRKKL
Plasmodium falciparum protein kinase 6 (PK6, PF3D7_1337100), sequence (Q8IDW1 1-305): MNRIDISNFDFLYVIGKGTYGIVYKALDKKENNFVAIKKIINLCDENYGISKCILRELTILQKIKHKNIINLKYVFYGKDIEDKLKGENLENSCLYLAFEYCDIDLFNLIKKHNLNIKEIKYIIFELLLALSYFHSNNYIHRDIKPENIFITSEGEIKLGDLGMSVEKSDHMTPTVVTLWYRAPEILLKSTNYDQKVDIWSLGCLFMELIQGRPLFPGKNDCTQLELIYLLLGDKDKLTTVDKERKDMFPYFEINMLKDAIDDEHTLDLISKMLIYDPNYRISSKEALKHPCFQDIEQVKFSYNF
Calcium-dependent protein kinase 1 (Plasmodium falciparum (isolate 3D7)), sequence (P62344 whole entry, looked up): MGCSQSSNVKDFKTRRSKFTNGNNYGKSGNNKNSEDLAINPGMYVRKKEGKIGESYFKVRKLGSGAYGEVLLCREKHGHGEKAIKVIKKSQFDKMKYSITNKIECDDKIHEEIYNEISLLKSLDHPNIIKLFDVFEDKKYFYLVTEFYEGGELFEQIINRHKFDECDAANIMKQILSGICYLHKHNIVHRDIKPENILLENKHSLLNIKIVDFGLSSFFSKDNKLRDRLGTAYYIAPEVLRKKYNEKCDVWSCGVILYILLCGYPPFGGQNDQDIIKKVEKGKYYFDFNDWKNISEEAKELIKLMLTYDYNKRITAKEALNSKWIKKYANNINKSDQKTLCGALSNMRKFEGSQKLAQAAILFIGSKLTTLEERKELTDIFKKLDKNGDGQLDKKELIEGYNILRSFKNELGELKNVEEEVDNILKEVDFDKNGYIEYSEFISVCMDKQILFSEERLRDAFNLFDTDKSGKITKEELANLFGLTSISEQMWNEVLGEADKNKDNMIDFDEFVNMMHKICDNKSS

As to `CN(C)c1ccc(C=C2SC(=O)NC2=Nc2ccccc2)cc1`, the growth inhibition in assay [1] is 96% (active); in assay [4], 97% (active). The inhibition (usually the change of the read-out against control, counted positive when it falls) in assay [2] is 42%; in assay [3], 6%. Besides, the outcome in assay [5], in assay [6], in assay [7] and in assay [8] was inactive.
Turning to `FC(F)(F)COc1ccc2ccccc2c1CNCCCCCCNCc1c(OCC(F)(F)F)ccc2ccccc12`, the growth inhibition was 95% (active) in assay [1] and 101% (active) in assay [4]. Moreover, the inhibition in assay [2] was 99% (active); in assay [3], 2%. In addition, the result in assay [5], in assay [6], in assay [7] and in assay [8] was inactive.
For the molecule `Cc1cccc2[nH]c(-c3ccc(-c4ccc(CN5CCN(c6cnccn6)CC5)cc4)s3)nc12`, the growth inhibition in assay [1] was 42%; in assay [4], 94% (active). Besides, the inhibition is 11% in assay [2] and -6% in assay [3]. Also, the outcome in assay [5], in assay [6], in assay [7] and in assay [8] was inactive.
For `CCC(CC)N1C(=O)C(c2ccccc2)(c2ccccc2)N=C1N`, the results for the growth inhibition in assay [1] and in assay [4] were 61% (active) and 96% (active), respectively. In addition, the inhibition in assay [2] was 14%; in assay [3] it was -7%. Moreover, the result in assay [5], in assay [6], in assay [7] and in assay [8] was inactive.
For `O=C(/C=C/c1cccc(C(F)(F)F)c1)NCCCCCN1CCN(C(=O)Nc2ccc(Cl)c(Cl)c2)CC1`, the growth inhibition was -1% in assay [1] and 89% (active) in assay [4]. Besides, the inhibition in assay [2] is 29%; in assay [3], 4%. Further, the outcome in assay [5], in assay [6], in assay [7] and in assay [8] was inactive.
As for `COc1ccc(CN2CCCN(Cc3cccc(NC(=O)c4cc5ccccc5s4)c3)CC2)cc1`, the growth inhibition in assay [1] is 32%; in assay [4] it was 94% (active). For the same molecule, the results for the inhibition in assay [2] and in assay [3] were 32% and 5%, respectively. Also, the outcome in assay [5], in assay [6], in assay [7] and in assay [8] was inactive.
With `COc1ccc2c(=O)c(-c3ccc(OC(F)(F)F)cc3)c(C)[nH]c2c1`, the growth inhibition in assay [1] was 96% (active); in assay [4], 97% (active). The inhibition was 0% in assay [2] and -3% in assay [3]. Besides, the outcome in assay [5], in assay [6], in assay [7] and in assay [8] was inactive.
As for `O=C(/C=C/c1ccc(Cl)c(Cl)c1)NCCCCCCN1CCCN(C(=O)Nc2ccc(Cl)c(C(F)(F)F)c2)CC1`, the growth inhibition in assay [1] is 24%; in assay [4], 101% (active). The inhibition is 25% in assay [2] and -4% in assay [3]. Besides, the result in assay [5], in assay [6], in assay [7] and in assay [8] was inactive.
For `Cc1noc(NC(=O)c2sc3ccccc3c2O)c1C`, the growth inhibition in assay [1] is 50% (active); in assay [4], 90% (active). Besides, the inhibition in assay [2] is -12%; in assay [3], 0%. Besides, the outcome in assay [5], in assay [6], in assay [7] and in assay [8] was inactive.
In the case of `Cc1cc(N[C@@H](CC(C)C)C(=O)NCCc2ccccc2)nc(NCC2CCCCC2)n1`, the growth inhibition in assay [1] was 65% (active); in assay [4], 97% (active). Also, the inhibition was 19% in assay [2] and -1% in assay [3]. The outcome in assay [5], in assay [6], in assay [7] and in assay [8] was inactive.
Turning to `CCCNc1ccc2nccc(CCN3CCC(NCc4ccc5c(n4)NC(=O)CS5)CC3)c2n1`, the growth inhibition was -1% in assay [1] and 103% (active) in assay [4]. Further, the inhibition in assay [2] is 24%; in assay [3], -1%. In addition, the result in assay [5], in assay [6], in assay [7] and in assay [8] was inactive.
In the case of `COc1ccc2c(c1)CCCC2C(C)NCC(O)c1cccc(C(F)(F)F)c1` (centres undefined), the growth inhibition in assay [1] and in assay [4] was 99% (active) throughout. For the same molecule, the inhibition was 3% in assay [2] and -3% in assay [3]. Moreover, the outcome in assay [5], in assay [6], in assay [7] and in assay [8] was inactive.
On to `COc1cc(C)nc2ccc(NC(=O)Nc3ccccc3[N+](=O)[O-])cc12`, for which the growth inhibition in assay [1] was 58% (active); in assay [4] it was 101% (active). Also, the inhibition was 6% in assay [2] and -1% in assay [3]. In addition, the outcome in assay [5], in assay [6], in assay [7] and in assay [8] was inactive.
With `Cc1cc(NCCC(=O)Nc2ccccc2)nc(NCCc2ccc(F)cc2)n1`, the results for the growth inhibition in assay [1] and in assay [4] were 43% and 101% (active), respectively. The results for the inhibition in assay [2] and in assay [3] were 26% and 2%, respectively. The outcome in assay [5], in assay [6], in assay [7] and in assay [8] was inactive.
Turning to `O=S(=O)(NCCN1CCCC1)c1cccc(-c2ccc(CNC3Cc4ccccc4C3)cc2)c1`, the values for the growth inhibition in assay [1] and in assay [4] were 74% (active) and 99% (active), respectively. Moreover, the inhibition in assay [2] was 79% (active); in assay [3], -4%. Moreover, the result in assay [5], in assay [6], in assay [7] and in assay [8] was inactive.
Turning to `Nc1cccc(CNCc2ccc(-c3ccc(-c4nc5ccc(F)cc5[nH]4)s3)cc2)c1`, the growth inhibition in assay [1] is 93% (active); in assay [4], 102% (active). Besides, the inhibition in assay [2] is 12%; in assay [3] it was 1%. In addition, the outcome in assay [5], in assay [6], in assay [7] and in assay [8] was inactive.
With `CC(C(=O)NC1CCN(c2ccnc(Nc3ccc(F)cc3)n2)C1)c1ccc(Cl)cc1` (centres undefined), the growth inhibition in assay [1] is 90% (active); in assay [4] it was 95% (active). For the same molecule, the inhibition in assay [2] was 17%; in assay [3], -4%. The result in assay [5], in assay [6], in assay [7] and in assay [8] was inactive.
Take `CCN1CCN(CCCNc2c3ccc(Cl)cc3nc3ccc(OC)cc23)CC1`: the growth inhibition is 100% (active) in assay [1] and 97% (active) in assay [4]. In addition, the inhibition in assay [2] was 34%; in assay [3], -5%. Also, the result in assay [5], in assay [6], in assay [7] and in assay [8] was inactive.
